Bioassay records: PubChem BioAssay, National Center for Advancing Translational Sciences (NCATS)
Sampled rows, rich in hits. Any-hit rate of the full collection: about 2.3%.
FUS yeast rescue = rescues growth of FUS-expressing yeast. S. cerevisiae FUS-expressing, growth rescue, OD600, 24 h. Potency, µM (highest dose often 76.6 µM), actives largely listed as activators. 390,000 compounds, 0.24% hits;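 further: potency means the concentration at half of the fitted maximal effect; plate controls were DMSO vehicle for no effect and reference control for full effect; nearly all actives have a fitted effect of over 55% in size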
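Steps: raffinose overnight preculture; dilution to OD 0.005 in 2% galactose minimal medium; compound addition (concentration series); 24hr at 30C, 99% humidity; absorbance read at 600 nm.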
Abeta yeast res = compounds reversing amyloid beta toxicity in yeast; 410,000 compounds, 0.063% hits; yeast expressing A-beta42, growth rescue, OD600, 48 h; response scale: 0% DMSO, 100% iron-clioquinol control; Potency, µM (series often up to 46.1 µM), hits mostly activators; further: potency means the concentration at half of the fitted maximal effect; nearly all actives have a fitted effect of over 55% in size
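Yeast growth medium received pinned compounds, then yeast cells expressing toxic A-beta were added; plates incubated at 30 C for 48 hr. Growth read as absorbance at 600 nm, normalized to DMSO and equimolar FeCl3 plus clioquinol controls.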
TDP43 rescue = rescues yeast growth from TDP-43 toxicity; TDP-43 expressing yeast growth rescue, BacTiter-Glo, 24 h; Potency, µM (doses to about 46.1 µM), for the others: at the highest dose growth rescue (activation), most hits filed as activators; 410,000 compounds, 1.8% hits; AID 652104; further: potency means the concentration at half of the fitted maximal effect; % of control where 0% means no effect; nearly all actives have a fitted effect of over 50% in size
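Luminescence from BacTiter-Glo reports growth of TDP-43-expressing yeast after 24 hr at 30 deg C with compound. Cells were raffinose-pregrown to mid-log, then seeded in galactose medium at OD600=0.02.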
Akt phos inh = Akt phosphorylation inhibition. Neuro2A IGF-stimulated pAkt S473 HTRF, 20 min; hits give low values. activity change, % for hits at 50 µM. 360,000 compounds, 0.32% hits; in the data active means activity change below about -80%; inconclusive means mostly about -51% to -80%; further: on the % scale 0 is the no-effect control and ±100 the full control effect
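Single-point screen (50 µM final compound) in Neuro2A cells stimulated 20 min with 6 nM IGF at 37 deg C. After lysis, Ser473-phosphorylated Akt read by HTRF (ex 330 nm, em 615/665 nm) as the 665/615 ratio.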
aSyn yeast inh = rescues yeast growth from alpha-synuclein toxicity; Yeast expressing alpha-synuclein, growth rescue, BacTiter-Glo, 24 h; Potency, µM (series often up to 46.1 µM), for inactives: at the highest dose growth rescue (activation), usual class: activators; 370,000 compounds, 0.14% hits; further: potency means the concentration at half of the fitted maximal effect; % of control where 0% means no effect; nearly all actives have a fitted effect of over 65% in size
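Rescue of yeast growth: cells expressing toxic alpha-synuclein, induced in galactose at OD600 0.02, incubated with compound 24 h at 30 C. ATP luminescence quantified growth; inhibitors of toxicity appear as activators.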
An asterisk follows results filed as active; i = inactive; ? = inconclusive; / = no result given; ! = not confirmed by another sample; [ ] = remark or other dose. Unless noted, the call rests on the fitted dose curve; in most records, active means well fitted curve in the direction sought with a large enough effect; inconclusive means small, poorly fitted or top-dose-only effect, or another doubt; inactive means no such curve, though single readings can be large; an effect the other way counts as inactive or inconclusive.

SMILES	FUS yeast rescue	Abeta yeast res	TDP43 rescue	Akt phos inh	aSyn yeast inh
NC(=O)COc1ccc(NC(=O)OCc2ccccc2)cc1	i	i	2.2%	-106.7%*	5.3%
Cc1ccc(-c2cc(C(=O)N3CCN(c4ccccc4O)CC3)c3ccccc3n2)cc1	i	i	21.0%	i	-4.5%
CCOC(=O)c1cnc2ccc(OCC)cc2c1N1CCN(c2ccccc2)CC1	?	i	17.8µM*	i	6.8%
Cc1ccc(Nc2nc(COC(=O)C3CC3)cs2)cc1	i	i	12.6µM*	i	-24.3%
COc1ccc(CNc2ccc(C)cc2)cc1Br	i	i	17.8µM*	i	0.8%
Cc1cc(NC(=O)CSc2ncn(-c3ccccc3)n2)no1	i	i	6.7%	-111.6%*	5.0%
O=C(c1ccc([N+](=O)[O-])cc1)N1CCN(c2ccc(Nc3ccccc3)nn2)CC1	i	i	16.5%	/	/
Cc1ccc(-c2cn(-c3ccc(Cl)cc3)c(S(=O)(=O)CC(=O)Nc3ccccc3)n2)cc1	?	i	?	/	/
CCOC(=O)Cn1c(=O)oc2cc(S(=O)(=O)Nc3cc(OC)cc(OC)c3)ccc21	i	i	11.2%	/	/
CCc1nc(SCc2ccc(OC)cc2)n[nH]1	i	i	15.3%	i	19.1%
Cc1ncsc1CCOC(=O)c1cccnc1	i	i	3.4%	i	1.8%
O=C(CC(=O)c1ccccc1O)c1cccc(F)c1	/	i	-24.1%	i	12.6µM*
CC(Oc1ccc(Br)cc1)c1nc2c3ccccc3nc(=S)n2[nH]1 (configuration not stated)	35.5µM*	?	-8.8%	i	16.9%
Cc1ccccc1OCC(=O)NCC(=O)OCc1cccc2ccccc12	/	/	/	/	2.8%
CC(NCc1ccco1)C(=O)N1CCCC1 (configuration not stated)	i	/	/	/	/
CSc1ccc(C=NNC(=O)c2cc(-c3ccc(Cl)cc3)n[nH]2)cc1	i	/	/	/	/
CN=C1S/C(=C\c2cccc(Cl)c2Cl)C(=O)N1C	i	i	12.6µM*	i	11.2%
O=C(Nc1ccc(S(=O)(=O)N2CCOCC2)cc1)C1CC(=O)N(c2ccc(F)cc2)C1 (configuration not stated)	i	i	-28.4%	i	8.6%
CCCCC(=O)N(C)c1c(CC)nc2c(OCC(=O)c3ccc(Cl)cc3Cl)cccn12	31.6µM*	i	5.5%	/	-11.4%
COC(=O)c1cccc(CN2C(=O)C(C)Oc3ccc(C)cc32)c1 (configuration not stated)	i	i	17.8µM*	i	20.7%
CC1CCC(NC(=O)C2(C)Cc3ccccc3C(=O)N2Cc2ccccc2Cl)CC1 (configuration not stated)	i	i	8.1%	/	/
O=C(Nc1ccc2c(c1)OCCO2)C1CCCN(S(=O)(=O)c2cccs2)C1 (configuration not stated)	i	i	5.7%	-108.2%*	11.6%
CCOc1cc(/C=C2\COc3ccccc3C2=O)cc(Br)c1OCC(=O)N(C)C	?	i	22.4µM*	i	?
Nc1c(N)c2ccccc2oc1=O	i	i	-2.3%	i	0.9%
CC1(OC(=O)c2cccs2)C(=O)C=C2C=C(C3CC3)OC=C2C1=O (configuration not stated)	i	i	20µM*	i	-6.3%
SMILES	FUS yeast rescue	Abeta yeast res	TDP43 rescue	Akt phos inh	aSyn yeast inh
COc1ccccc1N1CCN(C(=O)Cn2cnc3sc(C)c(S(=O)(=O)N4CCC(C)CC4)c3c2=O)CC1	i	i	1.6%	/	/
O=[N+]([O-])c1nn(-c2ccc(Cl)cc2)n(O)c1=NCc1ccccc1Cl	i	i	?	i	24.6%
CCCCN(Cc1ccccc1)S(=O)(=O)c1cc(Br)cc2c1N(C(=O)C1CC1)CC2	i	i	9.2%	/	/
Cc1ccc(-c2nonc2NC(=O)c2ccco2)cc1C	i	i	20µM*	/	/
Cn1c(COc2ccc(Cl)cc2)nnc1SCc1ncc(-c2ccccc2)o1	?	i	22.4µM*	i	?
COc1ccc(C(=O)NCCc2sc(-c3cccc(F)c3)nc2C)cc1	?	i	22.4µM*	/	/
CC(=O)c1cccc(NC(=O)c2ccc([N+](=O)[O-])o2)c1	i	i	?	i	-27.0%
CC(=O)Nc1ccc(S(=O)(=O)O)c2cc(S(=O)(=O)O)c(N=Nc3ccc(N=Nc4ccc(S(=O)(=O)O)cc4)c4ccc(S(=O)(=O)O)cc34)c(O)c12	/	/	/	/	-58.5%
Cc1cc(NCc2ccccn2)n2nc(C)c(-c3ccc(Cl)cc3)c2n1	i	i	7.08µM*	i	3.5%
CC(C)(C)C(=O)NC(=S)NNC(=O)c1ccc(Cl)cc1Cl	i	i	-56.3%	i	5.01µM*
CCOC(=O)[C@]12CCCC=C1N(CCC1=CCCCC1)C(=O)[C@H](CC(=O)NCc1ccc(OC)c(OC)c1)C2	i	i	0.0%	i	-13.8%
Cc1ccc(NC(=O)CCCc2nnc3n(C)c(=O)c4sccc4n23)cc1F	i	i	-17.0%	/	/
O=C(Nc1cccc(C(F)(F)F)c1)c1cc2c(=O)c3ccccc3oc2nc1C(F)(F)F	i	i	22.6%	i	-7.5%
Cc1cccc(OCC(=O)Nc2ccc3c(c2)OCCO3)c1	i	i	17.8µM*	i	-2.2%
COc1ccc(N2CCN(S(=O)(=O)c3c(C)nc4scc(C)n4c3=O)CC2)cc1	i	i	14.1µM*!	i	-51.1%
O=C(Nc1nnc(Cc2ccccc2)s1)C1CCN(C(=O)c2cccs2)CC1	/	/	/	/	2.6%
COc1cccc(Nc2ccc3cc(S(=O)(=O)N4CCC(C)CC4)ccc3n2)c1	i	i	12.6µM*	/	/
Cn1c(=O)oc2cc(S(=O)(=O)NCCC(=O)Nc3ccc(F)c(Cl)c3)ccc21	i	i	2.9%	/	/
COC(=O)C(Cc1cnc(Cl)s1)(C(=O)OC)c1ccc([N+](=O)[O-])cc1[N+](=O)[O-]	i	i	-7.7%	i	11.2%
Clc1ccc(OCc2nnnn2-c2ccccc2)cc1	/	i	12.6µM*	i	3.9%
O=C(Nc1nnc(-c2ccco2)s1)C1CCCCC1	i	i	-14.8%	/	-3.6%
COCCCNC(=O)CN1C(=O)c2c(c3ccccc3n2C)C1c1ccc(OC)cc1 (configuration not stated)	i	i	16.1%	/	/
COCCNC(=S)N/N=C(\C)c1ccc(O)cc1	/	i	17.0%	i	-9.0%
Cc1ccc(S(=O)(=O)N2CCN(c3nc(-c4cccs4)nc4ncccc34)CC2)cc1	/	/	/	/	-1.9%
COc1ccc(N2CCN(CCS(=O)(=O)c3cc(Cl)ccc3Cl)CC2)cc1	i	i	12.6µM*	i	-2.4%
